Inconclusive results are not listed. The source made the active and inactive calls. Rule for the calls: active = hit-call score of the fitted dose curve at least 0.9, where 1 is the maximum; inconclusive = response in the unintended direction; inactive = score below 0.9.

The experiment can be described thus: ACEA_ER_AUC_viability: ACEA Biosciences xCELLigence Real-Time Cell Analysis on Estrogen Receptor Agonism for Viability (AID 2283782).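 Note: continuous compound exposure with impedance area under curve over 80 h; hit means loss of impedance signal meaning reduced cell growth or viability.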 Summed up: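 T47D cells preconditioned in phenol red-free RPMI with charcoal-stripped FBS, then dosed with 8-point 1:4 series from 100 uM (up to 0.5% DMSO). Impedance monitored up to ~80 h; area-under-curve loss versus DMSO taken as viability.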
The term AC50 denotes the concentration giving half of the maximal activity seen. For the compound `CCCC[O][Al]([O]CCCC)[O]CCCC`, the half-maximal activity concentration (AC50) is 59.3 µM (active). On to `NCC1CCCC(CN)C1` (stereo not given), for which the compound was classed as inactive.

Consider `COc1ccccc1[N+](=O)[O-]`, for which the outcome was inactive. Turning to `CCCC(=O)c1ccccc1`, the result was inactive. In the case of `NC1CCCCC1N` (stereo not given), the AC50 is 77.1 µM (active). As to `CC1(C)CCC[C@]2(C)[C@H]3CCO[C@]3(C)CC[C@@H]12`, the AC50 is 76.2 µM (active). With `O=[N+]([O-])c1cccc(Cl)c1`, the call was inactive. Consider `CC/C=C\CCOC(=O)CC`, for which the call was inactive. On the same count and under the same terms, for `CCN(CC)C(=O)N(CC)CC` the value was “inactive”. Regarding `CC1(C)COCN1`, the AC50 was 32.1 µM (active).

Source of the values: PubChem BioAssay (EPA / NIEHS).
